Test results reported in the supplement of paper PMC12645437, “Orthogonal IMiD-Degron Pairs Induce Selective Protein Degradation in Cells” (ACS Chemical Biology, 2025).
The full ranking holds about 8,300 sequences; the median of “log2 fold change of degron read counts, EGFP-low vs EGFP+ sorted cells (limma voom), compound-induced degradation” is about -1.1, and the highest 2% start at about 3.2. The sample holds the highest values, similar sequences and a random draw of the others, so the mix is not that of the screen.

T1: CRBN, Q96SW2
T1 chain: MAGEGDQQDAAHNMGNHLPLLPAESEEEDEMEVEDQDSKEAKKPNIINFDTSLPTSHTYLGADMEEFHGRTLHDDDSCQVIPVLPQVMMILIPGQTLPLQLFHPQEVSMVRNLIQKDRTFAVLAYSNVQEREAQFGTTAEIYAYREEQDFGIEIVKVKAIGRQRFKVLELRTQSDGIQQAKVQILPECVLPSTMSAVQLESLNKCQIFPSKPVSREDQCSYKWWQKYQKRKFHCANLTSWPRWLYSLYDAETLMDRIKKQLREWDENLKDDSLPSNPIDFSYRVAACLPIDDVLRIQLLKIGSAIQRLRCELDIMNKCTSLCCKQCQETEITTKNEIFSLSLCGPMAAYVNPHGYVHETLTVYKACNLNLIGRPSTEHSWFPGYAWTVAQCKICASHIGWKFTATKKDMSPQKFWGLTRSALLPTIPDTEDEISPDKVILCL


Molecular target: T1, CRBN, Q96SW2
Experiment: log2 fold change of degron read counts, EGFP-low vs EGFP+ sorted cells (limma voom), compound-induced degradation; higher = more compound-induced degradation of the degron-EGFP fusion; degrons are variants of IKZF1/3 zinc finger 2; compound dose not given here
Details: Jurkat, 18 h
[1] = compound: compound 19 (5-tert-butyl-thalidomide)
[2] = compound: compound 22 (5-morpholino-thalidomide)
[3] = compound: compound 33 (diphenyl IMiD analogue)
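Note: pooled lentiviral library of zinc finger degron-EGFP fusions in mCherry-positive Jurkat cells, FACS-sorted after compound exposure, with degron abundance counted by next-generation sequencing.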

Sequence	log2 fold change of degron read counts [1]	log2 fold change of degron read counts [2]	log2 fold change of degron read counts [3]	log2 fold change of degron read counts (compound: thalidomide)
FNCNICGACFTQKGNLLRHIKL [46F_47N_49N_50I_52G_53A_54C_55F_67L_, Q9UKT9]	0.853	-0.00319	0.551	-0.352
FTCSVCGHAFTQKGNLLRHIKL [46F_47T_49S_50V_52G_53H_54A_55F_67L_, Q9UKT9]	-2.6	-3.26	-2.56	-2.32
FMCNQCGAIFTQKGNLLRHIKL [46F_47M_49N_50Q_52G_53A_54I_55F_67L_, Q9UKT9]	-1.99	-2.22	-1.03	-1.47
FECPICGHRFTQKGNLLRHIKL [46F_47E_49P_50I_52G_53H_54R_55F_67L_, Q9UKT9]	-2.87	-2.87	-1.63	-0.824
LHCEICGFCCTQKGNLLRHIKL [46L_47H_49E_50I_52G_53F_54C_55C_67L_, Q9UKT9]	1.84	1.64	1.25	0.874
FYCEICGRTFTQKGNLLRHIKL [46F_47Y_49E_50I_52G_53R_54T_55F_67L_, Q9UKT9]	0.432	1.09	0.33	-1.02
FYCNQCGHVFTQKGNLLRHIKL [46F_47Y_49N_50Q_52G_53H_54V_55F_67L_, Q9UKT9]	-2.11	-2.08	-2.48	-1.76
FHCPVCGAFFTQKGNLLRHIKL [46F_47H_49P_50V_52G_53A_54F_55F_67L_, Q9UKT9]	0.94	0.598	1.1	-0.224
